Data published in ChEMBL document CHEMBL1961873, “Compounds: GSK PKIS; Assays: Nanosyn kinase panel” (2012).

Assays:
[1] = target: Leukocyte tyrosine kinase receptor (Homo sapiens) (UniProt P29376); settings: at 1 µM;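 also: each value is the mean inhibition of LTK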
[2] = target: Tyrosine-protein kinase Lyn (Homo sapiens) (UniProt P07948); settings: at 0.1 µM
[3] = target: Tyrosine-protein kinase Lyn (Homo sapiens) (UniProt P07948); settings: at 1 µM
[4] = target: Tyrosine-protein kinase Lyn (Homo sapiens) (UniProt P07948); settings: at 0.1 µM; remark: listed apart in the source
[5] = target: Tyrosine-protein kinase Lyn (Homo sapiens) (UniProt P07948); settings: at 1 µM; remark: listed apart in the source
[6] = target: T1, Tyrosine-protein kinase Mer (Homo sapiens) (UniProt Q12866); settings: at 0.1 µM
T1 sequence (whole entry): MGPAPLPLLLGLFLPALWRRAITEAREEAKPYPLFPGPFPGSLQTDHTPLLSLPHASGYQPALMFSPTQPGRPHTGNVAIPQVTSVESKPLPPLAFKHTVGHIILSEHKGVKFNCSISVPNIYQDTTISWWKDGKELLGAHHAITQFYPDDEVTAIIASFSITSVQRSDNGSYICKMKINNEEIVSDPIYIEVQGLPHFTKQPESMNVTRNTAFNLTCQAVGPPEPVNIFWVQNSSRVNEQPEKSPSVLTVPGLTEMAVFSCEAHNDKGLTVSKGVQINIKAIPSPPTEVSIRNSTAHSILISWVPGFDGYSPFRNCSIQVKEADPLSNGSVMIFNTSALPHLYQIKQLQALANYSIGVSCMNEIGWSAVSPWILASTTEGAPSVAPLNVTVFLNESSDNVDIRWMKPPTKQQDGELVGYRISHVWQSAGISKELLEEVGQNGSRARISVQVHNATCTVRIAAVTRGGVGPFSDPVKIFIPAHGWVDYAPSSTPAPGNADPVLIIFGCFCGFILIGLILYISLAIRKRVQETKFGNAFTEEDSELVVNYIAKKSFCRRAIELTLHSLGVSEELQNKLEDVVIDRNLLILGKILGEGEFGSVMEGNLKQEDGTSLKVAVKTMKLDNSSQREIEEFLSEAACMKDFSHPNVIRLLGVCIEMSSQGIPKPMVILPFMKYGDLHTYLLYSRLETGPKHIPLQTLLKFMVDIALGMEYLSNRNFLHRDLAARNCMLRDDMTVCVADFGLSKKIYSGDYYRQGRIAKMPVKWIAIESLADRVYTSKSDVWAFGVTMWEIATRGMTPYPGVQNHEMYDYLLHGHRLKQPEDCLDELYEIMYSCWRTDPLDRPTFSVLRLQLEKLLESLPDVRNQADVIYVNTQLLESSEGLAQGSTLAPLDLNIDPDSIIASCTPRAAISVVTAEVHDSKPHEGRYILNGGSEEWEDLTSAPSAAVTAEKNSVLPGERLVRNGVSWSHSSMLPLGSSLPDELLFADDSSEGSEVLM

[7] = target: T1, Tyrosine-protein kinase Mer (Homo sapiens); settings: at 1 µM
[8] = target: Hepatocyte growth factor receptor (Homo sapiens) (UniProt P08581); settings: at 0.1 µM
Sequence of Hepatocyte growth factor receptor (Homo sapiens) (P08581 whole entry): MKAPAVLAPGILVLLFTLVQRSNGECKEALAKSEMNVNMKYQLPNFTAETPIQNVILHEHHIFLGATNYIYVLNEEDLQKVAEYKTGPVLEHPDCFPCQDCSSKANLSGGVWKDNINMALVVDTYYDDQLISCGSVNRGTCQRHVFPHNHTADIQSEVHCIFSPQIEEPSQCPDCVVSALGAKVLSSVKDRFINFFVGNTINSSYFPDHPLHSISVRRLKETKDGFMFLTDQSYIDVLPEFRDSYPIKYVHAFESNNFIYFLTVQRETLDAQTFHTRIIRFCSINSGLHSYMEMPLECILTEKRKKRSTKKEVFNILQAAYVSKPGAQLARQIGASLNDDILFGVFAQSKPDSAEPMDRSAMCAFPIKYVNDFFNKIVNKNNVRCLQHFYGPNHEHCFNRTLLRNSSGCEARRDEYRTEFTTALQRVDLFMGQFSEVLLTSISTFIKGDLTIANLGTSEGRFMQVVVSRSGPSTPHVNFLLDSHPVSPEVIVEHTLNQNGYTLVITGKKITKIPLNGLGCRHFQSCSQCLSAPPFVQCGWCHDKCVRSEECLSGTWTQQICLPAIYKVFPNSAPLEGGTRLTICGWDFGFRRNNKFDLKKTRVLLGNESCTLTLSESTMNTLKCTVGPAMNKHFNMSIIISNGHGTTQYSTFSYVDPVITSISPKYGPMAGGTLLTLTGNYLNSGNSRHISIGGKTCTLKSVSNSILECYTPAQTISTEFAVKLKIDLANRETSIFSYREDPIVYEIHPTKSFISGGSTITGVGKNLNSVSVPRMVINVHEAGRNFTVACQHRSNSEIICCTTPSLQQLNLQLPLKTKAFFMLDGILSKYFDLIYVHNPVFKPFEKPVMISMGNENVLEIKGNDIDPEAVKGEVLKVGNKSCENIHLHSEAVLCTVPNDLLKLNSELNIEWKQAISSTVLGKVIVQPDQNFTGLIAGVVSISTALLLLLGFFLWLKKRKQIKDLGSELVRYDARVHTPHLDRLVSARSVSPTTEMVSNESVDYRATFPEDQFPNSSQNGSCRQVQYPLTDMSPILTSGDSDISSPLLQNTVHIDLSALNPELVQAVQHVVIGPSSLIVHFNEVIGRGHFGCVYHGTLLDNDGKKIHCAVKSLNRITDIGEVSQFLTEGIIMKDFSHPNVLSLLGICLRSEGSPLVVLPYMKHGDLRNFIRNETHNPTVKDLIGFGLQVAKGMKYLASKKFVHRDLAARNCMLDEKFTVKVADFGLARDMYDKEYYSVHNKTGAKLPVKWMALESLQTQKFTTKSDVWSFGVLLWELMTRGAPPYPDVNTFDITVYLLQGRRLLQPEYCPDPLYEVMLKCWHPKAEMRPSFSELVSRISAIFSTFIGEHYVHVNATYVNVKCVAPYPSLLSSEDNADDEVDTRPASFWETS

[9] = target: Hepatocyte growth factor receptor (Homo sapiens) (UniProt P08581); settings: at 1 µM
[10] = target: T2, Muscle, skeletal receptor tyrosine-protein kinase (Homo sapiens) (UniProt O15146); settings: at 0.1 µM
T2 sequence (whole entry): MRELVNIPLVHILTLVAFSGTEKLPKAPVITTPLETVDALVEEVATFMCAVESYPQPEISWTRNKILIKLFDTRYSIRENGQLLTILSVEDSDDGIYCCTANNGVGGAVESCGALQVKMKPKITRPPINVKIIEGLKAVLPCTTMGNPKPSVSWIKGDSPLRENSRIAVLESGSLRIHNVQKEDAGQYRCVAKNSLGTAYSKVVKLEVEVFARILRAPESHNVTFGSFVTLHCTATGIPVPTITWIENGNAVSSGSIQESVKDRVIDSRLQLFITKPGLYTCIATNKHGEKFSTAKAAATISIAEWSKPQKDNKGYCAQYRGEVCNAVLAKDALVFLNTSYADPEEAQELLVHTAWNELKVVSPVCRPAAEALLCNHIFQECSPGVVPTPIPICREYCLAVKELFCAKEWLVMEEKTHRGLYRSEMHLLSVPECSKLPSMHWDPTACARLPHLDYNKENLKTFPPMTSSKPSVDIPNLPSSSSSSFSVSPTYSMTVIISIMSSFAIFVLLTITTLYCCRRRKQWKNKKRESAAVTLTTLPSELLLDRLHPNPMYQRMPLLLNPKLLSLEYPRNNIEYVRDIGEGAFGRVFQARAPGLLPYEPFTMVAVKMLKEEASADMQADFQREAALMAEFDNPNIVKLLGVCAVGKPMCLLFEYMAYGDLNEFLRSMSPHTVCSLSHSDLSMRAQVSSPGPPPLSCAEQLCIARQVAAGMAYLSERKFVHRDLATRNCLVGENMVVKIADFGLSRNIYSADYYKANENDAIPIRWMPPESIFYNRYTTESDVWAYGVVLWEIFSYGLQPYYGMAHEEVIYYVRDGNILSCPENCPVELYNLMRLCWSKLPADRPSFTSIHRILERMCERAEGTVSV

[11] = target: T2, Muscle, skeletal receptor tyrosine-protein kinase (Homo sapiens); settings: at 1 µM
[12] = target: Platelet-derived growth factor receptor alpha (Homo sapiens) (UniProt P16234); settings: at 0.1 µM
Sequence of Platelet-derived growth factor receptor alpha (Homo sapiens) (P16234 whole entry): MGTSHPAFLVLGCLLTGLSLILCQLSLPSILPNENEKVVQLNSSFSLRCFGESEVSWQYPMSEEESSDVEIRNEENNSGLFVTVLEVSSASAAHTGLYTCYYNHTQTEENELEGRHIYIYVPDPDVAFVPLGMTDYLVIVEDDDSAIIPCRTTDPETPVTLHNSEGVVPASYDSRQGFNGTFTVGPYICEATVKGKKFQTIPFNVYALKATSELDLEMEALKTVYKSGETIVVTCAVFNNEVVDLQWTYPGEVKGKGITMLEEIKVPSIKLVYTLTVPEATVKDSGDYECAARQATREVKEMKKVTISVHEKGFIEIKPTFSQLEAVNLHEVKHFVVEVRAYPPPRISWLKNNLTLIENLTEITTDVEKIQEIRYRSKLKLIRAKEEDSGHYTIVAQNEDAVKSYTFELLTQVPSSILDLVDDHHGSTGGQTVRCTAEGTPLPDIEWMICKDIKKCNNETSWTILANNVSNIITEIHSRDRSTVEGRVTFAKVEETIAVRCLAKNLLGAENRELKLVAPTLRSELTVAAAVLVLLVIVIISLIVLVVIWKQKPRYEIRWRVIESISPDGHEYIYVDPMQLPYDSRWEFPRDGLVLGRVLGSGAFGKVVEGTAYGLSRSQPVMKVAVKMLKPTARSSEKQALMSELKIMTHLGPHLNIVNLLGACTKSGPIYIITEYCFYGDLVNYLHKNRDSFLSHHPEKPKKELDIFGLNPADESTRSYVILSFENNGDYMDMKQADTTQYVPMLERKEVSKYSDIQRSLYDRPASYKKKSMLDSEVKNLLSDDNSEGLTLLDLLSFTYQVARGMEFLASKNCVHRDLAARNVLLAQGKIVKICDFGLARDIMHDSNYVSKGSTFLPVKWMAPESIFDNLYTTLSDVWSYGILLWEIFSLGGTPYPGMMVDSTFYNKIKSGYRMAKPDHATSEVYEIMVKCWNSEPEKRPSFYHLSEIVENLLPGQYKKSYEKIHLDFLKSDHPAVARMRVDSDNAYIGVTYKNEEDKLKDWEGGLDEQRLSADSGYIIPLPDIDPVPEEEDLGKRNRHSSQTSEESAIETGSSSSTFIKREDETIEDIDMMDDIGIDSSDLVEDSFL

[13] = target: Platelet-derived growth factor receptor alpha (Homo sapiens) (UniProt P16234); settings: at 1 µM
[14] = tested on: Platelet-derived growth factor receptor alpha (Homo sapiens), P16234 [D842V]; settings: at 0.1 µM
[15] = tested on: Platelet-derived growth factor receptor alpha (Homo sapiens), P16234 [D842V]; settings: at 1 µM
[16] = tested on: Platelet-derived growth factor receptor alpha (Homo sapiens), P16234 [T674I]; settings: at 0.1 µM
Sequence of Platelet-derived growth factor receptor alpha (Homo sapiens), P16234 [T674I] (P16234 whole entry T674I): as the sequence (P16234 whole entry) above, with T674I counted along it

[17] = tested on: Platelet-derived growth factor receptor alpha (Homo sapiens), P16234 [T674I]; settings: at 1 µM
[18] = tested on: Platelet-derived growth factor receptor alpha (Homo sapiens), P16234 [V561D]; settings: at 0.1 µM
Sequence of Platelet-derived growth factor receptor alpha (Homo sapiens), P16234 [V561D] (P16234 whole entry V561D): as the sequence (P16234 whole entry) above, with V561D counted along it

[19] = tested on: Platelet-derived growth factor receptor alpha (Homo sapiens), P16234 [V561D]; settings: at 1 µM
[20] = target: Platelet-derived growth factor receptor beta (Homo sapiens) (UniProt P09619); settings: at 0.1 µM;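 also: reported value is the mean percent inhibition of the kinase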

Compound	inhibition [1]	inhibition [2]	inhibition [3]	inhibition [4]	inhibition [5]	inhibition [6]	inhibition [7]	inhibition [8]	inhibition [9]	inhibition [10]	inhibition [11]	inhibition [12]	inhibition [13]	inhibition [14]	inhibition [15]	inhibition [16]	inhibition [17]	inhibition [18]	inhibition [19]	inhibition [20]
CS(=O)(=O)CCNCc1nc(-c2ccc3ncnc(Nc4ccc(OCc5cccc(C(F)(F)F)c5)cc4)c3c2)cs1	3.87%	2.63%	2.07%	2.44%	1.23%	3.74%	5.41%	4.81%	2.51%	1.29%	5.88%	5.06%	13.7%	-0.28%	1.79%	5.99%	15.7%	4.8%	20.4%	6.68%
CCS(=O)(=O)c1ccc(OC)c(Nc2ncc(-c3cccc(OC)c3)o2)c1	3.16%	20.2%	68.2%	15.9%	63.6%	2.42%	7.73%	-0.79%	2.24%	4.87%		23.5%	58.4%	10.9%	55.3%	4.09%	10.2%	19.6%	68.7%	43.7%
CC(C)c1ccc2c(c1)NC(=O)/C2=N/Nc1ccc(S(N)(=O)=O)cc1	0.89%	3.02%	12.2%	2.61%	10.5%	0.63%	1.96%	0.7%	1.76%	-0.51%	3.81%	6.3%	34.2%	1.62%	17.2%	6.18%	48.9%	21.5%	52.3%	4.34%
NS(=O)(=O)c1cccc(-c2cc3ccncc3cc2OCc2ccccc2)c1	1.46%	5.16%	6.45%	2.95%	3.74%	4.79%	8.95%	3.75%	4.68%	0.26%	4.58%	13.6%	17.2%	2.28%	4.36%	14.8%	6.72%	2.61%	9.52%	7.66%
COc1cccc(-n2ncc3c(N/N=C/c4ccc(S(C)(=O)=O)cc4)ncnc32)c1	2.05%	54.1%	76.5%	48.1%	73.3%	6.96%	28.3%	14.5%	47.6%	12.1%	23.3%	43.7%	77.8%	51.8%	89%	21%	80.5%	44.1%	86.2%	52.4%
Cc1ccc2c(-c3ccnc(Nc4cccc(C(F)(F)F)c4)n3)c(-c3ccccc3)nn2n1	2.99%	12.6%	53%	8.81%	47.8%	4.49%	20%	13.9%	10.4%	4.93%	5.46%	13.9%	61%	10.5%	38.4%	3.21%	9.14%	14.2%	52%	35.4%
c1ccc(Nc2ncc(-c3ccccc3)o2)cc1	6.52%	5.9%	9.62%	4.91%	7.76%	2.15%	2.41%	3.87%	6.02%	3.65%	4.33%	9.48%	30.3%	3.2%	7.2%	6.18%	36.6%	20%	45.7%	10.8%
